Experiment [1] in a line: AP1 Signaling Pathway (AID 357).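 Note: ME-180 reporter cells stimulated with EGF at its EC50 level; % is set by controls: 0 for no effect and ±100 for the full control effect.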 In a few lines: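 AP-1-bla ME-180 cells, Opti-MEM + 0.5% dialyzed FBS, plated overnight 37 °C. Cpd titration + EC50 EGF, 5 h 37 °C. CCF4 2.5 h RT; ex 405, em 460/530 ratio → %activity, AC50.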
Experiment [2] concerns the target Cytochrome P450 1A2 (Homo sapiens) (UniProt P05177). Briefly: p450-cyp1a2 (AID 410; calls by dose curve;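 note: -100% = full effect of reference inhibitor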). In outline: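 Read-out is luminescence from luciferin produced by CYP1A2 demethylation of Luciferin-ME (100uM, at Km). Detection reagent stopped the 60 min NADPH-dependent reaction; signals were normalized to 57 uM furafylline.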
A short description of experiment [3]: Stat Signaling Pathway (AID 446).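 Note: ME-180 cervical cancer cells given 40 pM IL-6 alongside compound; SIE-controlled beta-lactamase reporter measured as 460/530 nm FRET emission ratio; % is set by controls: 0 for no effect and ±100 for the full control effect.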 In outline: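 Emission at 460 and 530 nm (excitation 405 nm) reports SIE-controlled beta-lactamase in ME-180 cells. Cells received compound with 40 pM IL-6 for 5 hrs at 37 C; data scaled between 300 pM IL-6 and 125 nM JAK-inhibitor controls.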
Experiment [4] addresses Glucocorticoid receptor (Homo sapiens) (UniProt P04150). As to the kind of experiment: GR-GFP Redistribution (AID 450;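 active = compounds whose dose series gives a full or clear partial fitted curve of increased nuclear translocation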; note: potency is the fitted concentration of half-maximal effect). Particulars: U2OS GR-GFP nuclear translocation, laser cytometry, 2 h.
The target is the same in experiment [5]. Briefly: GR-EFC Redistribution (AID 451; calls by dose curve; note: potency is the fitted concentration of half-maximal effect). To be noted: CHO-K1 GR-EFC translocation, beta-gal luminescence, 2 h. In a few lines: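 CHO-K1 cells stably expressing nuclear-localized β-gal enzyme acceptor and GR fused C-terminally to the enzyme donor fragment; ligand-driven nuclear translocation restores β-gal by complementation. Compounds titrated up to 46 uM final, 2 h at 37 °C; luminescence read.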

Experiment [6] deals with Mitogen-activated protein kinase 10 (Mus musculus) (UniProt Q61831). As to the kind of experiment: JNK3 AlphaScreen Assay (AID 530).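 Note: kinase came from lysate of stimulated human HepG2 cells; signal reports phosphorylation of biotinylated GST-cJun 1-79 at Ser73 with 10 µM ATP; % is set by controls: 0 for no effect and ±100 for the full control effect.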 In a few lines: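 Biotinylated GST-cJun(1-79) served as substrate for JNK3 in HepG2 lysates stimulated with IL-1beta and TNF-alpha. ATP was 10 uM final, pH 7.6. Ser73 phosphorylation was quantified by AlphaScreen (680 nm excitation).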
For experiment [7], the target named is 3',5'-cyclic-AMP phosphodiesterase 4B (Homo sapiens) (UniProt Q07343). As to the kind of experiment: qHTS Assay for Inhibitors of PDE-IV (AID 607; active = well fitted activation curve with a large enough effect in the main read-out, with a control signal flat, not every such curve was filed as active; note: % of control where 0% means no effect). In a few lines: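 The readout is membrane depolarisation from a cAMP-sensing CNG channel, detected with a potential dye at ex 535/em 590. Cells were HEK293-derived (endogenous PDE-IV) at 1000 cells/well, titrated up to 22.9 uM final.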

The nature of experiment [8]: qHTS Assay for Lipid Storage Modulators (AID 1519; calls by dose curve). To be noted: Drosophila S3 cells, BODIPY lipid droplet/cell ratio, laser cytometry, cells loaded with oleic acid. In a few lines:
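Cells seeded at 5,000 per well were treated with compounds over a concentration series and loaded with oleic acid (400 uM, as added). Lipid droplet fluorescence (488 nm excitation, 500-530 nm channel) was read by laser-scanning cytometry and normalized to 20 uM Triacsin C.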

Experiment [9] concerns the target Ubiquitin carboxyl-terminal hydrolase 1 (Homo sapiens) (UniProt O94782). Briefly: Inhibitors of USP1/UAF1: Pilot qHTS (AID 504865; active = well fitted curve in the direction sought with a large enough effect; an effect the other way counts as inactive or inconclusive;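 note: rhodamine fluorescence freed from ubiquitin-rhodamine substrate followed over time; top concentration of the series differs between compounds; % is set by controls: 0 for no effect and ±100 for the full control effect; nearly all actives have a fitted effect of over 35% in size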). In a few lines:
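Kinetic fluorescence assay: 1nM USP1/UAF1, 15 min compound preincubation, then 150nM Ub-Rho; 480/540 nm.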

The target in experiment [10] is Luciferin 4-monooxygenase (Photinus pyralis) (UniProt P08659). Briefly: Biochemical firefly luciferase enzyme assay for NPC (AID 624030; active = well fitted curve in the direction sought with a large enough effect; an effect the other way counts as inactive or inconclusive;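 note: purified P. pyralis luciferase at 10 nM with luciferin and ATP substrate; 0% = DMSO and -100% = full luciferase inhibition by PTC124 control; nearly all actives have a fitted effect of over 70% in size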). In a few lines: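 Counter-screen for direct inhibition of the luciferase enzyme by approved-drug library compounds, run at 10 nM enzyme in 50 mM Tris acetate (final). Luminescence was read within 5 min of enzyme-buffer addition and normalized to PTC124 versus DMSO (0%).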

Experiment [11] in a line: qHTS profiling for inhibitors of Plasmodium falciparum proliferation (AID 504749; active = well fitted curve in the direction sought with a large enough effect; an effect the other way counts as inactive or inconclusive;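 note: 0% = DMSO vehicle and full inhibition = artemisinin control; nearly all actives have a fitted effect of over 60% in size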). Particulars: P. falciparum in erythrocytes, SYBR Green DNA, 72 h, at 12.8 µM (top of the series). In a few lines: (§1)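 Fluorescence of SYBR Green-bound parasite DNA, read at 485/535 nm, served as the growth measure. Infected erythrocytes were cultured with compound 72 h; artemisinin (0.29 uM) and DMSO wells defined the normalization range.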

For a further experiment, the system named is ATS189. The description is as above. Particulars: P. falciparum in erythrocytes, SYBR Green DNA, 72 h; series mostly up to 28.7 µM. In a few lines:
as §1

The next experiment deals with DFO2036. The experiment is described as above. Particulars: P. falciparum in erythrocytes, SYBR Green DNA, 72 h; series mostly up to 28.7 µM. In a few lines: as §1
A short description of experiment [12]: NFAT Signaling Pathway (AID 444).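 Note: carbachol stimulus at about its EC50 of 1 µM final; % is set by controls: 0 for no effect and ±100 for the full control effect.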 Particulars: Jurkat NFAT-bla M1, carbachol, beta-lactamase ratio, 5 h. In outline: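 Jurkat cells carrying an NFAT-driven β-lactamase reporter and co-transfected muscarinic M1 receptor were treated with compound plus carbachol (1 uM final, an EC50 level) for 5 h at 37 °C. CCF4 loading followed for 1 h at RT; 460/530 nm ratio gave %activity.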

The target of experiment [13] is Cytochrome P450 3A4 (Homo sapiens) (UniProt P08684). Briefly: qHTS Assay for Activators of Cytochrome P450 3A4 (AID 885; active = well fitted curve in the direction sought with a large enough effect; an effect the other way counts as inactive or inconclusive; note: nearly all actives have a fitted effect of over 65% in size). In a few lines: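 Activators are scored by enhanced luminescence from CYP3A4 conversion of luciferin-PPXE (25uM, equal to KM) to luciferin, after 60 min at RT with an NADPH-regenerating system.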
For experiment [14] the target is unchanged. Briefly: qHTS Assay for Inhibitors and Substrates of Cytochrome P450 3A4 (AID 884; active = well fitted curve in the direction sought with a large enough effect; an effect the other way counts as inactive or inconclusive; note: % is set by controls: 0 for no effect and ±100 for the full control effect; nearly all actives have a fitted effect of over 50% in size). In a few lines: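 Luminescent readout of luciferin produced by CYP3A4 (20 nM) dealkylation of Luciferin-PPXE, 25 uM (its KM). NADPH-driven reaction ran 60 min at RT after 10 min compound preincubation; data scaled to 57 uM ketoconazole as 100% inhibition.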
A short description of experiment [15]: Confirmation and Secondary Assay for Modulators of Hemoglobin Beta Chain Splicing at IVS2 654 locus (AID 910; active = well fitted curve in the direction sought with a large enough effect; an effect the other way counts as inactive or inconclusive;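 note: per-well total GFP intensity by laser scanning cytometry after 2-day treatment; % of control where 0% means no effect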). In a few lines:
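HeLa cells stably carrying EGFP interrupted by mutant beta-globin IVS2-654 intron (CMV-driven) were treated with compound for 2 days at 37C; corrected splicing was scored as total peak GFP intensity per well (488 nm excitation, 500-520 nm emission).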

A short description of experiment [16]: Confirmation and Secondary Assay for Modulators of Hemoglobin Beta Chain Splicing at IVS2 705 locus (AID 930; active = well fitted curve in the direction sought with a large enough effect; an effect the other way counts as inactive or inconclusive;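 note: HeLa cells stably expressing the EGFP-705 splicing reporter; % of control where 0% means no effect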). In a few lines: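 HeLa cells stably carrying EGFP interrupted by mutant beta-globin IVS2-705 intron (CMV-driven) were seeded at 500 cells/well, treated next day with compound for 2 days at 37C; corrected splicing restores EGFP, read as total peak GFP intensity per well.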

Where [17] appears, read: measured here: cell count channel max response.
The mark [18] stands for this setting: measured here: lipid channel max response.

Molecules are shown by their SMILES. Where “and” joins values, the source holds several entries; their conditions need not be identical. Identical values can stand only once. Results filed as inconclusive are left out. Calls of active or inactive are those of the source. Unless noted, calls come from the whole dose curve; as a rule, active = well fitted curve in either direction with a large enough effect (not every such curve was filed as active); inconclusive = small, poorly fitted or top-dose-only effect, or another doubt; inactive = flat fitted curve, though single readings scatter.

Sequence of Cytochrome P450 1A2 (Homo sapiens) (P05177 whole entry, looked up): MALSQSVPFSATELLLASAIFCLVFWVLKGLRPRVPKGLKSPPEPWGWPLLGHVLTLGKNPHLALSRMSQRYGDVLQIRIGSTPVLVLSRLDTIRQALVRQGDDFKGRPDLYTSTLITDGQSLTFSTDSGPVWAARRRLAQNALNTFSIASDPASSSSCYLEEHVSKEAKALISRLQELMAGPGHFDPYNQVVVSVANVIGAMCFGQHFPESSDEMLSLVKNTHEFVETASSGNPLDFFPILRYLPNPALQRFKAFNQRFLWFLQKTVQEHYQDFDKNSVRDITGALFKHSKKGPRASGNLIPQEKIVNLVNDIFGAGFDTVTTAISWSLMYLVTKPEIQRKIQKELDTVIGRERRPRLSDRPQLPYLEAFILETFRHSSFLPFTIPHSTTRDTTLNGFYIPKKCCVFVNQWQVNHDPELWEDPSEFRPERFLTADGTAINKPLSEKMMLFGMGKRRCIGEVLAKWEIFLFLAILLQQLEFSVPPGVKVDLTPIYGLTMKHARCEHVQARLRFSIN
Sequence of Cytochrome P450 3A4 (Homo sapiens) (P08684 whole entry, looked up): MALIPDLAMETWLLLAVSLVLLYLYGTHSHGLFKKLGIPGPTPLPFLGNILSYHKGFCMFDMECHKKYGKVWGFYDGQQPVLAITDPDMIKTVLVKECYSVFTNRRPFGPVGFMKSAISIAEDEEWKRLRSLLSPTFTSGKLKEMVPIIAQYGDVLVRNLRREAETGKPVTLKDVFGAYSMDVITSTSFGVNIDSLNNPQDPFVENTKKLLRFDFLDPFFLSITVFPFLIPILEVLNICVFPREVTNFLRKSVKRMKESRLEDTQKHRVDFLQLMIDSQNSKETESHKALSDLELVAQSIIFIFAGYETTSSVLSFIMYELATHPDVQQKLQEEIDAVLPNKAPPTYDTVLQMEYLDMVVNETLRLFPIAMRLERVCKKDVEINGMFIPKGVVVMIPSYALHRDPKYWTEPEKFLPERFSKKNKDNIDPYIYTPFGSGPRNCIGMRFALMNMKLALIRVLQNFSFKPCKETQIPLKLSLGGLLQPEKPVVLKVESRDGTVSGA
Sequence of Ubiquitin carboxyl-terminal hydrolase 1 (Homo sapiens) (O94782 whole entry, looked up): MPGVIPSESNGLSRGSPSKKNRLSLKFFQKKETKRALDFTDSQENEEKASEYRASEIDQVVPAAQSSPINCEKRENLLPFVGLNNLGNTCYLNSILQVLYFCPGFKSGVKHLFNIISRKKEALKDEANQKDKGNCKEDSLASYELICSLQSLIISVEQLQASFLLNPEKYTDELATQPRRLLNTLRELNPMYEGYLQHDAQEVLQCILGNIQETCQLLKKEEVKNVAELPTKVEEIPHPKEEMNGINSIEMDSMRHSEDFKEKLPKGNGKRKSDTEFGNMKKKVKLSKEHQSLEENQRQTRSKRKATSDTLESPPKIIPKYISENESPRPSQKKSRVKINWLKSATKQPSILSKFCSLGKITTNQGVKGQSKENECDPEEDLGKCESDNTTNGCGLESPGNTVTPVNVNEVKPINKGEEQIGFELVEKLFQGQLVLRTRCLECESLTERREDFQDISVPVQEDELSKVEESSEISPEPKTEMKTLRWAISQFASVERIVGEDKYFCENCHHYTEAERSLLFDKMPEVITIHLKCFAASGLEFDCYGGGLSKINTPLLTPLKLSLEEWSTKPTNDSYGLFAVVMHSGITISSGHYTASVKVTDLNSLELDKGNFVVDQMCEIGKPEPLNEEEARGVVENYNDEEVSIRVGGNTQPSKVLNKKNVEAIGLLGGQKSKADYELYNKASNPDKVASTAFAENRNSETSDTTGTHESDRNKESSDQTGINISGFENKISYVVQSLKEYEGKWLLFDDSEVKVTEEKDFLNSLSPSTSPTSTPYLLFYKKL
Sequence of 3',5'-cyclic-AMP phosphodiesterase 4B (Homo sapiens) (Q07343 whole entry, looked up): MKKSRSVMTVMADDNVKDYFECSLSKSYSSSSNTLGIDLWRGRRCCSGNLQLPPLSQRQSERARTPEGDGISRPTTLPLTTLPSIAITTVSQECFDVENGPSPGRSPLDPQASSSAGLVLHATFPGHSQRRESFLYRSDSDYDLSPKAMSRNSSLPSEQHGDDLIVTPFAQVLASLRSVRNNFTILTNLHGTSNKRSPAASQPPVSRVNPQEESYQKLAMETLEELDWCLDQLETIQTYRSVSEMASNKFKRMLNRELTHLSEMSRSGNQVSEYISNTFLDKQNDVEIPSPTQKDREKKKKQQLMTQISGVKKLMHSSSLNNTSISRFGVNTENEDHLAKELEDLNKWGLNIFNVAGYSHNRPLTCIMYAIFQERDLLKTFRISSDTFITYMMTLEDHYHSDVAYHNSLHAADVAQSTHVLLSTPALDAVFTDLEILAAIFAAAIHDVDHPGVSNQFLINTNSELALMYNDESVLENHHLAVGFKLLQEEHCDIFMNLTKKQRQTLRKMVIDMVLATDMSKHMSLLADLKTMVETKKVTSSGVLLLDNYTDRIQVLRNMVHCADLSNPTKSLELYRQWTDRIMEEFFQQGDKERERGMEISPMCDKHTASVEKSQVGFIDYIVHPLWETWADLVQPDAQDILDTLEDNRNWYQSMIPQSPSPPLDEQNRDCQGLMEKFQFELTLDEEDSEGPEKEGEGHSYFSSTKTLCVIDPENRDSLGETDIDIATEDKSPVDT
Sequence of Glucocorticoid receptor (Homo sapiens) (P04150 whole entry, looked up, the tested form may be a part): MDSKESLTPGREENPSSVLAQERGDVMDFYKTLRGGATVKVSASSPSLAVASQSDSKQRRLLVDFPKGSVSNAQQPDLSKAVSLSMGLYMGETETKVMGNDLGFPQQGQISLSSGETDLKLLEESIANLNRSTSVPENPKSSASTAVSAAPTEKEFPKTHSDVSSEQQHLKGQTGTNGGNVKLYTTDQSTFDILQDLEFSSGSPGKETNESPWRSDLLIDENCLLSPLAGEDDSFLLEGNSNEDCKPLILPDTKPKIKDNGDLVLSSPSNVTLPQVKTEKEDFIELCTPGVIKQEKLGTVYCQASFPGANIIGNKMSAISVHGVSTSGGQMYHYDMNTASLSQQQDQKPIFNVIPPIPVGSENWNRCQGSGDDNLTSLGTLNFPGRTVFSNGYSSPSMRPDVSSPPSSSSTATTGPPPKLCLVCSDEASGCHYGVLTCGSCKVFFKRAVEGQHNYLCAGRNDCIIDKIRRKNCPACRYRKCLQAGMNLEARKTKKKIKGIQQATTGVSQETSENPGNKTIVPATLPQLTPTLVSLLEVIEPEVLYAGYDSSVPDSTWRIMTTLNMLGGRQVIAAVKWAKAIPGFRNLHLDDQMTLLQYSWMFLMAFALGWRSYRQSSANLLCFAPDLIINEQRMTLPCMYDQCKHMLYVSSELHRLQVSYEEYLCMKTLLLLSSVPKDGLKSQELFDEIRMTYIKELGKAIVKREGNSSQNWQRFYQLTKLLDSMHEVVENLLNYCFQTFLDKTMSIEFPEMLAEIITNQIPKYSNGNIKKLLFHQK
Sequence of Luciferin 4-monooxygenase (Photinus pyralis) (P08659 whole entry, looked up): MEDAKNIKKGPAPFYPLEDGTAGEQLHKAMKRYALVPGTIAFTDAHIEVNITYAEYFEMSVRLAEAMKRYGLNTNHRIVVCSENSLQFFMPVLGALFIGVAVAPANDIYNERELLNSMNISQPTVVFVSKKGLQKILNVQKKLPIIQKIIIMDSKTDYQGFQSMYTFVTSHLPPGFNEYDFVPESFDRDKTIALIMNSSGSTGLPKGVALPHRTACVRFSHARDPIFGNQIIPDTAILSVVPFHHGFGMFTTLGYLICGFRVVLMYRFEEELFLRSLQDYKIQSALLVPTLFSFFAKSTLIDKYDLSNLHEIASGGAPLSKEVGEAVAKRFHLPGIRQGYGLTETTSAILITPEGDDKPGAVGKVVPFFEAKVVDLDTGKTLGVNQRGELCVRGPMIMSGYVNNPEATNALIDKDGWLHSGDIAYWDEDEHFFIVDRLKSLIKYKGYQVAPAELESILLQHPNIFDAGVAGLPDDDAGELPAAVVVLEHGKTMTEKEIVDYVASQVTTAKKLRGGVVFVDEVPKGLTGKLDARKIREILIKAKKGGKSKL

Take `C[N+]1([O-])[C@@H]2CC[C@H]1CC(OC(=O)[C@@H](CO)c1ccccc1)C2` (stereo partly specified): the outcome in [1], in experiment [3] and in experiment [6] was inactive. The Potency result (in [2]; in [7]; in [9]; in experiment [10]; in the experiment on ATS189; in the experiment on DFO2036) was “inactive” in each case. Besides, the Potency in [4] and in experiment [5] was > 20.6 µM (inactive) throughout. In addition, the activity change, negative = inhibition in experiment [8] (at 25.7 µM (top of the series)) is -4.15% (inactive). In addition, the max response in experiment [8] (setting [17]) was 1.61%; in experiment [8] (setting [18]), -2.94%. Moreover, the activity, negative = inhibition in experiment [11] (parasite line A) is 1.56% (inactive); in experiment [11] (parasite line B), -10% (inactive).
In the case of `C[N+]1(C)CCO[C@](O)(c2ccc(-c3ccc([C@]4(O)C[N+](C)(C)CCO4)cc3)cc2)C1`, the Potency result in experiment [2] and in [7] was “inactive” in each case. Moreover, the activity change, negative = inhibition was -13.9% (inactive) in [12] (at 17.2 µM (top of the series)) and -0.651% (inactive) in experiment [8] (at 25.7 µM (top of the series)). The result in [3] and in experiment [6] was inactive. The Potency in [4] and in experiment [5] was > 20.6 µM (inactive) throughout. The values for the max response in experiment [8] (setting [17]) and in experiment [8] (setting [18]) were 6.3% and 5.83%, respectively.
For `C[C@@H]1O[C@H](O[C@@H]2C=C3CC[C@H]4[C@@H](CC[C@]5(C)[C@@H](c6ccc(=O)oc6)CC[C@]45O)[C@@]3(C)CC2)[C@@H](O)[C@H](O)[C@@H]1O`, the Potency result (in [2]; in [9]; in [10]; in the experiment on ATS189; in the experiment with DFO2036) was “inactive” throughout. The values for the activity change, negative = inhibition in experiment [12] (at 17.2 µM (top of the series)) and in experiment [8] (at 25.7 µM (top of the series)) were -39.6% (active) and -8.45% (inactive), respectively. For the same compound, the Potency in experiment [4] and in experiment [5] was > 20.6 µM (inactive) in each case. For the same compound, the compound was classed as inactive in [6]. Also, the max response in [8] (setting [17]) was -11.6%; in experiment [8] (setting [18]) it was -25.4%. In addition, the activity, negative = inhibition in experiment [11] (parasite line A) was -2.59% (inactive); in experiment [11] (parasite line B), -11.4% (inactive).
On to `CC[C@H]1C(=O)OC[C@H]1Cc1cncn1C`, for which the compound was classed as inactive in experiment [1] and in experiment [3]. The activity change, negative = inhibition in [12] (at 38 µM (top of the series)) was 27.4% (inactive) and 31.8% (inactive); in experiment [8] (at 25.7 µM (top of the series)) it was 0.358% (inactive). Further, the Potency result in experiment [13] and in experiment [9] was “inactive” in each case. Further, the results for the max response in experiment [8] (setting [17]) and in experiment [8] (setting [18]) were -8.31% and -6.45%, respectively.
On to `COc1cc(C(=O)OC2C[C@H]3CC[C@@H](C2)N3C)ccc1O` (stereo partly specified), for which the compound was called inactive in experiment [1], in experiment [3] and in experiment [6]. Moreover, the Potency result in experiment [2], in experiment [7] and in [9] was “inactive” throughout. In addition, the Potency in [4] and in experiment [5] was > 20.6 µM (inactive) in each case. In addition, the activity change, negative = inhibition in experiment [8] (at 25.7 µM (top of the series)) is 2.65% (inactive). For the same compound, the max response is -32.4% in [8] (setting [17]) and -27.3% in experiment [8] (setting [18]).
`c1ccc2c(c1)[nH]c1cnccc12`: the outcome in experiment [1] and in experiment [3] was inactive. Also, the activity change, negative = inhibition was 25.7% (inactive) in experiment [12] (at 17.2 µM (top of the series)) and 0.155% (inactive) in experiment [8] (at 57.5 µM (top of the series)). The Potency result in experiment [14], in [15] and in [16] was “inactive” throughout. The max response was -9.28% in experiment [8] (setting [17]) and -6.47% in experiment [8] (setting [18]).
On to `CN1[C@@H]2CC[C@H]1CC(O)C2` (stereo partly specified), for which the Potency result in experiment [2], in [7] and in experiment [9] was “inactive” throughout. Moreover, the activity change, negative = inhibition in experiment [12] (at 17.2 µM (top of the series)) is -15.4% (inactive); in [8] (at 25.7 µM (top of the series)) it was -5.91% (inactive). In addition, the compound was classed as inactive in experiment [3]. For the same compound, the max response in [8] (setting [17]) was -19.1%; in experiment [8] (setting [18]) it was -25.1%.

(Values after PubChem BioAssay (NCATS).)
